Results: PubChem BioAssay (Tox21)
Inconclusive results are not listed. Calls of active or inactive are those of the source. Unless noted, the call rests on the fitted dose curve; in most records, active means well fitted curve in the direction sought with a large enough effect in the repeat runs; inconclusive means weak or mixed curves; inactive means no such curve, though single readings can be large; an effect the other way counts as inactive or inconclusive.

Legend:
[1] = qHTS assay to identify small molecule agonists of the hypoxia (HIF-1) signaling pathway - cell viability counter screen (AID 1224844; calls by dose curve; further: nearly all actives have a fitted effect of over 50% in size)
Summary of the method: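 HRE-bla ME-180 cells, 2,000/well in 0.5% dialyzed FBS medium, treated 17 h at 37C with compounds. Viability read in the same wells as the bla reporter, by CellTiter-Glo luminescence after 30 min at room temperature.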

[2] = qHTS assay to identify small molecule agonists of H2AX (AID 1224845; active means well fitted activation curve with a large enough effect in the signal ratio in the repeat runs, not every such curve was filed as active; the % refers to the signal ratio)
Summary of the method: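 Wild-type CHO-K1 cells plated overnight, then exposed 3 hr at 37C to compounds at 15 concentrations (0.76% DMSO). Lysed, then HTRF anti-pH2AX(S139)-cryptate/anti-H2AX-d2 detection after 24 hr at room temperature; emissions 665 and 620 nm.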

[3] = qHTS assay to identify small molecule agonists of the hypoxia (HIF-1) signaling pathway (AID 1224846; active means well fitted activation curve with a large enough effect in the signal ratio in the repeat runs, not every such curve was filed as active; the % refers to the signal ratio)
Summary of the method: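 HRE-bla ME-180 beta-lactamase reporter cells in medium with 0.5% dialyzed FBS, pre-incubated 5 h then exposed to compounds 17 h at 37C, 5% CO2; reporter induction read with CCF4-AM FRET substrate.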

[4] = qHTS assay to identify small molecule agonists of H2AX - cell viability counter screen (AID 1224847; calls by dose curve; further: top concentration of the series differs between compounds; nearly all actives have a fitted effect of over 30% in size)
Summary of the method: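 After overnight plating of 1000 CHO-K1 cells per well, a 15-concentration compound series was applied for 3 hr at 37C. Luminescence from CellTiter-Glo, read following 30 min at room temperature, reflected cell viability.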

[5] = qHTS assay to identify small molecule antagonists of the estrogen related receptor (ERR) signaling pathway from Tox21 library (AID 1224848); further: nearly all actives have a fitted effect of over 50% in size
Summary of the method: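 Screening used an ERR reporter line supplied by NTP, exposed for 18 h at 37 C to library compounds delivered in DMSO. Signal was luciferase luminescence developed with ONE-Glo at room temperature for 30 min.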

[6] = qHTS assay to identify small molecule agonists of the estrogen related receptor (ERR) signaling pathway from Tox21 library (AID 1224849; calls by dose curve; further: nearly all actives have a fitted effect of over 15% in size); details: ERR reporter cell line, ONE-Glo luciferase, 18 h; at 92.4 µM (top of the series) unless noted
Summary of the method: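 ERR reporter cells (NTP line) pre-incubated 6 hours at 37 C, then exposed to compounds for 18 hours at 37 C. ONE-Glo luciferase luminescence was read after 30 minutes at room temperature.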

[7] = qHTS RealTime-Glo MT Cell Viability Assay in HepG2 cells - 24 hour (AID 1224867); further: nearly all actives have a fitted effect of over 50% in size
Summary of the method: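 Viability was tracked continuously by NanoLuc luminescence from prosubstrate reduced by living HepG2 cells, at successive time points over 40 h of compound exposure. Cells with reagent were preincubated 5 h at 37 °C before compound addition.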

[8] = qHTS RealTime-Glo MT Cell Viability Assay in HEK293 cells - 32 hour (AID 1224868); further: top concentration of the series differs between compounds; nearly all actives have a fitted effect of over 50% in size
Summary of the method: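 Viability tracked continuously by luminescence as live cells reduce a prosubstrate for NanoLuc; HEK293 cells preincubated 5 h, compound-treated at 37 C, and read at 0, 8, 16, 24, 32 and 40 h.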

[9] = A CellTox Green Cytotoxicity Assay to monitor cytotoxicity in HEK293 cells - 0 hour (AID 1224869); further: nearly all actives have a fitted effect of over 50% in size
Summary of the method: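 HEK293 cells, 600/well, were preincubated 5 hours and then exposed to compounds at 37 C for up to 40 hours. A cell-impermeant cyanine dye staining dead-cell DNA was read by fluorescence at 0, 8, 16, 24, 32 and 40 h time points.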

[10] = qHTS RealTime-Glo MT Cell Viability Assay in HepG2 cells - 40 hour (AID 1224870); further: nearly all actives have a fitted effect of over 50% in size
Summary of the method: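 HepG2 cells mixed with RealTime-Glo MT reagents (NanoLuc plus cell-permeant prosubstrate) were seeded at 600 cells/well, incubated 5 h at 37 C/5% CO2, then pinned with compounds in DMSO; nonlytic luminescence tracked viability during 40 h treatment.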
On the % scale 0 is the no-effect control and ±100 the full control effect.

OCCOc1ccc(OCCO)cc1
inactive: Potency [1] | outcome [2] | outcome [3] | Potency [4] | Potency [5] | activity change, positive = activation [6] 2.76% | Potency [7] | Potency [8] | Potency [9] | Potency [10]

NC(=O)c1ccc(N)cc1
inactive: Potency [1] | outcome [2] | outcome [3] | Potency [4] | Potency [5] | activity change, positive = activation [6] 8.51% | Potency [7] | Potency [8] | Potency [9] | Potency [10]

CC1(C)C(O)C(C)(C)C1O (configuration not stated)
inactive: Potency [1] | outcome [2] | outcome [3] | Potency [4] | Potency [5] | activity change, positive = activation [6] 1.44% | Potency [7] | Potency [8]

O=C(O)Cc1ccc(CCNS(=O)(=O)c2ccc(Cl)cc2)cc1
inactive: Potency [1] | outcome [2] | outcome [3] | Potency [4] | Potency [5] | activity change, positive = activation [6] 0.244% [at 42.5 µM] | Potency [7] | Potency [8] | Potency [9]

COc1cc(C(=O)N2CCCCCCC2)cc(OC)c1OC
inactive: Potency [1] | outcome [2] | outcome [3] | Potency [4] | Potency [5] | activity change, positive = activation [6] 8.77% [at 42.5 µM] | Potency [7] | Potency [8] | Potency [9] | Potency [10]

CC(NC(CCc1ccccc1)C(=O)O)C(=O)N1C(=O)N(C)CC1C(=O)O (configuration not stated)
inactive: Potency [1] | outcome [2] | outcome [3] | Potency [4] | Potency [5] | activity change, positive = activation [6] 2.19% [at 42.5 µM] | Potency [7] | Potency [8] | Potency [9]

NC(=O)COCCN1CCN(C(c2ccccc2)c2ccc(Cl)cc2)CC1 (configuration not stated)
inactive: Potency [1] | outcome [2] | outcome [3] | Potency [4] | Potency [5] | activity change, positive = activation [6] 5.27% [at 42.5 µM] | Potency [7] | Potency [8] | Potency [9] | Potency [10]

N[C@H]1CN(c2c(F)cc3c(=O)c(C(=O)O)cn(C4C[C@H]4F)c3c2Cl)CC12CC2 (some centres not stated)
inactive: Potency [1] | outcome [2] | outcome [3] | Potency [4] | Potency [5] | activity change, positive = activation [6] 5.03% [at 42.5 µM] | Potency [7] | Potency [8] | Potency [9]

C=COCC1CCC(CO)CC1 (configuration not stated)
inactive: Potency [1] | outcome [2] | outcome [3] | Potency [4] | Potency [5] | activity change, positive = activation [6] 2.36% | Potency [7] | Potency [8] | Potency [9] | Potency [10]

CCCCCCCCCCCCCC=O
inactive: activity change, negative = cytotoxicity [1] 0.368% [at 6.97 µM] | activation (H2AX phosphorylation) [2] -4.49% [at 14 µM] | activation [3] -0.206% [at 7.01 µM] | activity change, negative = cytotoxicity [4] 0.845% [at 14 µM] | activity, negative = inhibition [5] -0.715% [at 8.39 µM] | activity change, positive = activation [6] -0.514% [at 8.39 µM] | activity change, negative = cytotoxicity [7] -6.68% [at 6.97 µM] | activity change, negative = cytotoxic [8] 5.71% [at 6.97 µM] | cytotoxicity [9] -4.46% [at 6.97 µM]

CC(=O)N(CC(O)CO)c1c(I)c(C(=O)NCCO)c(I)c(C(=O)NCC(O)CO)c1I (configuration not stated)
inactive: Potency [1] | outcome [2] | outcome [3] | Potency [4] | Potency [5] | activity change, positive = activation [6] 5.17% [at 42.5 µM] | Potency [7] | Potency [8] | Potency [9] | Potency [10]

CCSC(=O)N(CC(C)C)CC(C)C
inactive: Potency [1] | outcome [2] | outcome [3] | Potency [4] | Potency [5] | activity change, positive = activation [6] 3.6% | Potency [7] | Potency [8] | Potency [9] | Potency [10]

CC(C)CNCC(C)C
inactive: Potency [1] | outcome [2] | outcome [3] | Potency [4] | Potency [5] | activity change, positive = activation [6] 1.17% | Potency [7] | Potency [8] | Potency [9] | Potency [10]

CCCc1cc(C(N)=S)ccn1
inactive: Potency [1] | outcome [2] | outcome [3] | Potency [4] | Potency [5] | activity change, positive = activation [6] -6.09% [at 42.5 µM] | Potency [7] | Potency [8] | Potency [9]

CC(C)=CCCC(C)CC(=O)O (configuration not stated)
inactive: Potency [1] | outcome [2] | outcome [3] | Potency [4] | Potency [5] | activity change, positive = activation [6] 3.83% | Potency [7] | Potency [8] | Potency [9] | Potency [10]

C1CN(CCOCCN2CCOCC2)CCO1
inactive: Potency [1] | outcome [2] | outcome [3] | Potency [4] | Potency [5] | activity change, positive = activation [6] -7.8% | Potency [7] | Potency [8] | Potency [9] | Potency [10]

C=CCOCC(CC)(CO)COCC=C
inactive: Potency [1] | outcome [2] | outcome [3] | Potency [4] | Potency [5] | activity change, positive = activation [6] 4.88% | Potency [7] | Potency [8] | Potency [9] | Potency [10]

NC(CSCC(=O)O)C(=O)O (configuration not stated)
inactive: Potency [1] | outcome [2] | outcome [3] | Potency [4] | Potency [5] | activity change, positive = activation [6] 5.41% [at 42.5 µM] | Potency [7] | Potency [8] | Potency [9] | Potency [10]

CCOc1ccc(C(=O)OCCN(CC)CC)cc1
inactive: Potency [1] | outcome [2] | outcome [3] | Potency [4] | Potency [5] | activity change, positive = activation [6] 1.57% [at 42.5 µM] | Potency [7] | Potency [8] | Potency [9] | Potency [10]

Cn1cc(S(C)=O)c(=O)c2ccc(F)cc21 (configuration not stated)
inactive: Potency [1] | outcome [2] | outcome [3] | Potency [4] | Potency [5] | activity change, positive = activation [6] 0.0404% [at 42.5 µM] | Potency [7] | Potency [8] | Potency [9] | Potency [10]

CO/N=C(/C(=O)N[C@@H]1C(=O)N2C(C(=O)OCOC(=O)C(C)(C)C)=C(C)CS[C@H]12)c1csc(N)n1
inactive: Potency [1] | outcome [2] | outcome [3] | Potency [4] | Potency [5] | activity change, positive = activation [6] 4.91% [at 42.5 µM] | Potency [7] | Potency [8] | Potency [9] | Potency [10]

COC(=O)c1ccc(C)cc1C1=NC(C)(C(C)C)C(=O)N1 (configuration not stated)
inactive: Potency [1] | outcome [2] | outcome [3] | Potency [4] | Potency [5] | activity change, positive = activation [6] 4.81% | Potency [7] | Potency [8] | Potency [9]
